Only some compounds are listed: those with a hit (about 18% of all), similar ones and a draw of the others.
IL1B secr inh – qHTS for Inhibitors of Inflammasome Signaling: IL-1-beta AlphaLISA Primary Screen. THP-1 LPS/ATP IL-1B secretion, AlphaLISA, 16 h; active compounds read low. activity change, % at 57.5 µM. actives 4.7% (n = 360,000); in the data active means activity change below about -50%; inconclusive means mostly about -30% to -49%
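Secreted IL-1B measured by AlphaLISA bead assay after 16 h compound exposure of THP-1 cells; compounds (final up to 57.5 uM) added 1 h before LPS (250 ng/mL) and ATP (1.25 mM) stimulation; lower signal means less secretion.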
RORgamma inh – qHTS for inhibitors of ROR gamma transcriptional activity; Nuclear receptor ROR-gamma (Mus musculus), P51450; Drosophila S2 Gal4-RORgamma UAS-luciferase reporter, 20 h; Potency, µM (titrated, usually from 53.6 µM), inactives show at the highest dose activity change, negative = inhibition, hits mostly inhibitors; actives 5.4% (n = 310,000); AID 2551, 2010; further: potency means the concentration at half of the fitted maximal effect; nearly all actives have a fitted effect of over 60% in size
Target sequence (P51450 whole entry, looked up, the tested form may be a part): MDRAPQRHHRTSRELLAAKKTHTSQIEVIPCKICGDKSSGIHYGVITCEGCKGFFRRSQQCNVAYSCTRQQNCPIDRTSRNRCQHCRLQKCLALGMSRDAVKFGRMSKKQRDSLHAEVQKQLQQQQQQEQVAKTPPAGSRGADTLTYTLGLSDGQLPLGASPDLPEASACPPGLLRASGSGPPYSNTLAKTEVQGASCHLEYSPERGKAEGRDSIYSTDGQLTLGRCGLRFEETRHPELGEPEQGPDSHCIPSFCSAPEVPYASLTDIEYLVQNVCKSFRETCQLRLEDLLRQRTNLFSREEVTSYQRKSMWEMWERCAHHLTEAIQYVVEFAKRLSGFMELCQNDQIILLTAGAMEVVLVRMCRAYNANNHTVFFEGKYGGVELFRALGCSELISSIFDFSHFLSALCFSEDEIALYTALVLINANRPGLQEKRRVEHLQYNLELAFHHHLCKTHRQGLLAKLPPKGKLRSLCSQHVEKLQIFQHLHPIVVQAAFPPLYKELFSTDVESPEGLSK
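Using a luciferase readout, inhibitors were identified by reduced reporter activity in Drosophila cells coexpressing a copper-inducible Gal4–ROR gamma fusion and UAS-driven Photinus luciferase, incubated 20 hr after 700 uM copper sulfate.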
LDHA inh – qHTS assay for inhibitors of human lactate dehydrogenase; purified LDHA, NADH/diaphorase-resazurin fluorescence; active compounds read low; activity change, % (values are at about 110 or 230 µM); actives 0.15% (n = 480,000); AID 1347041, 2019; in the data active means activity change below about -30%; inconclusive means mostly about -25% to -30%;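 further: plate controls were DMSO wells for no effect and wells without enzyme for full effect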
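Resorufin fluorescence (ex540/em590), read at 0 and 20 min after diaphorase/resazurin addition, reports the NADH left after a 5 min room-temperature reaction of 2 nM human LDH5 with 0.06 mM NADH and 0.2 mM pyruvate.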
TDP1 cell CPT – qHTS for Inhibitors of human tyrosyl-DNA phosphodiesterase 1 (TDP1): qHTS in cells in presence of CPT | actives 12% (n = 420,000) | Potency, µM (series often up to 46.2 µM), without a hit: at the highest dose activity change, negative = growth inhibition, actives largely listed as inhibitors | AID 686979, 2013 | chicken DT40 Tdp1-/-;hTDP1 cells + 20 nM CPT, ATP luminescence, 48 h; further: potency means the concentration at half of the fitted maximal effect; nearly all actives have a fitted effect of over 55% in size
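Cell growth measured by CellTiter-Glo luminescence after a minimum 48 h, 37 C compound exposure with 20 nM CPT in Tdp1-knockout DT40 cells stably expressing hTDP1, seeded 400/well; qHTS titration format.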
Gal4-VP16 FLuc – VP16 counterscreen qHTS for inhibitors of ROR gamma transcriptional activity; Drosophila S2 Gal4-VP16 UAS-luciferase, luminescence, 20 h; Potency, µM (titrated, usually from 53.6 µM), for the others: at the top dose activity, negative = inhibition, usual class: inhibitors; actives 3.5% (n = 310,000); AID 2546, 2010;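 further: Gal4-VP16 expression switched on by copper sulfate through the metallothionein promoter; potency means the concentration at half of the fitted maximal effect; nearly all actives have a fitted effect of over 50% in size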
TDP1 cell noCPT – qHTS for Inhibitors of human tyrosyl-DNA phosphodiesterase 1 (TDP1): qHTS in cells in absence of CPT. AID 686978, 2013. DT40 Tdp1-/- hTDP1 cells, no CPT, ATP luminescence, 48 h. Potency, µM (doses to about 46.2 µM), for the others: at the highest dose activity change, negative = growth inhibition, most hits filed as inhibitors. actives 15% (n = 420,000); further: potency means the concentration at half of the fitted maximal effect; nearly all actives have a fitted effect of over 55% in size
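No-CPT arm: Tdp1-/-;hTDP1 DT40 cells (400/well) plus compounds, incubated ≥48 hr at 37 °C. Readout CellTiter-Glo luminescence.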
The depositor's hits bear a star; ? = inconclusive; nt = no result shown; [ ] = another dose, or the depositor's remark. Unless noted, the call rests on the fitted dose curve; in most records, active means well fitted curve in the direction sought with a large enough effect; inconclusive means small, poorly fitted or top-dose-only effect, or another doubt; inactive means no such curve, though single readings can be large; an effect the other way counts as inactive or inconclusive. Unless noted, on the % scale 0 is the no-effect control and ±100 the full control effect.

SMILES | IL1B secr inh | RORgamma inh | LDHA inh | TDP1 cell CPT | Gal4-VP16 FLuc | TDP1 cell noCPT
COc1cc(C(=O)Oc2ccccc2/C=N/NC(=O)c2ccc(C)cc2)cc(OC)c1OC | 91.5 | -1.0% | -5.1 | 1.03µM* | -5.4% | 0.651µM*
CCOC(=O)Nc1ccc2c(CNC(C)c3ccccc3OC)cc(=O)oc2c1 (stereo not drawn) | -6.8 | -9.0% | -1.8 | ? | -13.6% | 23.1µM*
Cc1cccc(C)c1NC(=O)CN(C)C(=O)COc1ccc2oc3c(c2c1)CCCC3 | nt | nt | 4.2 | nt | nt | nt
Nc1ccc(-c2nc3ccc(N)cc3s2)cc1 | -80.2* | ? | 9.5 | -12.5% | 7.94µM* | ?
CCOC(=O)C1CCN(C(=O)C2(NC(=O)Nc3ccc(F)cc3F)CCCCC2)CC1 | -127.8* | -2.8% | -8.6 | 5.4% | -1.4% | -9.1%
O=C(NCCC1CCCCN1S(=O)(=O)c1ccccc1)C(=O)NCc1ccccc1F (stereo not drawn) | ? | nt | -11.8 | ? | nt | ?
CCn1c(SCC(=O)Nc2nc(-c3ccc(C)cc3)cs2)nnc1-c1ccccc1O | -51.1* | ? | -6.1 | ? | 15.0%[0.365 µM] | ?
O=C(Sc1cccc2cccnc12)c1ccc(F)cc1 | nt | 1.12µM* | nt | nt | 4.47µM* | nt
COc1ccc(C)cc1S(=O)(=O)Nc1cc2c3c(c1)CC(=O)N3CCC2 | 30.3 | nt | -8.6 | ? | nt | ?
CC(=O)Nc1ccc(CNCc2csc(C)n2)cc1 | nt | nt | 1.4 | nt | nt | nt
CCn1c(SCC(=O)Nc2ccc(-c3nc4ccc(C)cc4s3)cc2)nnc1-c1ccccc1 | nt | 11.2µM* | nt | nt | 17.8µM* | nt
CC1C(=O)N(Cc2ncc(-c3ccc(F)cc3)o2)C(=O)N1c1ccccc1 (stereo not drawn) | nt | nt | 0.1 | nt | nt | nt
CCOC(=O)c1ccc(NC(=O)c2ccc(NS(C)(=O)=O)cc2)cc1 | -6.2 | -3.5% | -6.6 | ? | -6.9% | ?
COc1ccc(/C=N/NC(=O)c2nc(-c3ccccc3)n(-c3ccccc3)n2)cc1OC | -11.9 | 10.5% | -6.1 | ? | -11.6% | ?
CCn1cc2nc(SCC(=O)Nc3cccc(Cl)c3C)n(Cc3ccc(Cl)cc3)c(=O)c2n1 | nt | nt | -3.5 | ? | nt | ?
COc1ccc(/C=N/NC(=O)c2cccnc2)cc1O | 15.4 | 12.6% | 1.7 | -0.4% | -0.5% | -1.8%
O=C(Nc1cccc(C(F)(F)F)c1)c1ccc2nc(-c3ccco3)c(-c3ccco3)nc2c1 | -1.0 | ? | 11.0 | 20.6µM* | -28.1% | ?
CCOc1nnc(CN2CCN(c3cccc(F)c3C#N)CC2)s1 | nt | nt | -3.0 | nt | nt | nt
CCCc1cc(=O)oc2cc(C)cc(OCC(=O)Nc3ccc(CN4CCOCC4)cc3)c12 | 0.0 | 31.5% | -0.4 | 18.4µM* | -23.8% | 5.8µM*
CC(C)(C)C(=O)CSc1nc2c(c(-c3cccs3)c1C#N)CCC2 | 15.1 | ? | 1.2 | ? | 3.7% | 23.1µM*
COc1cccc(/C=C/C(=O)OCC(=O)c2ccc(C)c(C)c2)c1OC | -5.2 | nt | 0.0 | -27.5% | nt | 25.9µM*
O=C(/C=C/c1cccc([N+](=O)[O-])c1)c1ccc2c(c1)OCCO2 | 0.0 | ? | 1.1 | ? | ? | 18.4µM*
O=C(Nc1ccc(F)cc1)c1ccc(S(=O)(=O)N2CCCC2)cc1 | -74.6* | 0.6% | -2.0 | 2.4% | 8.5% | ?
